PubChem BioAssay
Unmarked numbers belong to inactive results. How the calls were made is not given here.

Molecular target: Pantothenate synthetase (Mycobacterium tuberculosis (strain ATCC 25618 / H37Rv)) (UniProt P9WIL5)
Experiment: Coupled enzyme confirmation of inhibitors against recombinant Mtb PanC (AID 375);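 further: 0% = full reaction with vehicle and 100% = no enzyme background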
Details: coupled enzyme assay; at 10 µM, active compounds read high

Chain of Pantothenate synthetase (Mycobacterium tuberculosis (strain ATCC 25618 / H37Rv)) (P9WIL5 whole entry, looked up): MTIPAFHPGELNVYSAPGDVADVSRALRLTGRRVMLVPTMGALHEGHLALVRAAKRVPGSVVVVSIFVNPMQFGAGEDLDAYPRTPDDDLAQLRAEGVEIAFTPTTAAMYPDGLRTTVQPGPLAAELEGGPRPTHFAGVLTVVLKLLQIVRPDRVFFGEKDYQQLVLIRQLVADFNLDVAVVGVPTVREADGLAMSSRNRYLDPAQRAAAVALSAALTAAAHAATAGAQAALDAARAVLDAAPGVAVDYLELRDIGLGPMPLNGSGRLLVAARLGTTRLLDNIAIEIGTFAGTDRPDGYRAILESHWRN

Compound | inhibition [%]
O=C(c1cnn2c(C(F)F)cc(-c3ccccc3)nc12)N1CCN2CCCC2C1 (stereo not drawn) | 0
O=C1CC(N2CCN(c3cccc(C(F)(F)F)c3)CC2)C(=O)N1c1ccccc1 (stereo not drawn) | 0
Cc1ccc(OCCC(=O)OCC(=O)C(C)(C)C)cc1 | 8
COc1ccc(-c2nnn(CCc3nn[nH]n3)n2)cc1OC | 0
O=C(Cn1cc2c(n1)CCCCC2)N1CCc2ccccc2C1 | 0
O=C(CSc1ncccn1)c1ccccc1Br | 7
CCN1CCCC1CN=Cc1c(O)n(-c2ccccc2)c(=O)c2ccccc12 (stereo not drawn) | 0
COc1ccc(-c2cc3ccc(OCc4nn[nH]n4)cc3oc2=O)cc1 | 7
COc1cc(NS(=O)(=O)c2cccc3nsnc23)c(C(=O)O)cc1OC | 0
COc1cc2c(cc1OC)CN(Cc1nc3ccsc3c(=O)[nH]1)CC2 | 6
CC1(C)Cc2noc(N)c2C(C)(C)N1O | 0
O=C(CN1C(=O)CCS(=O)(=O)c2ccccc21)NCc1ccc(F)cc1 | 3
Cn1c(=O)[nH]c(=O)c2c1nc(N1CCCCC1)n2CCSc1ncccn1 | 0
O=C(CSc1ncnc2c1oc1ccccc12)NCc1ccco1 | 6
CC(C)c1nnc(NC(=O)CCC(=O)NCc2ccc3c(c2)OCO3)s1 | 3
C/C=C/c1ccc(OCCn2cncn2)c(OC)c1 | 0
COc1ccc(-n2c(SCc3ccc(C#N)cc3)nnc2-c2ccccn2)cc1 | 0
Cc1ccc(-n2nnnc2SCC(=O)Nc2c(C)n(C)n(-c3ccccc3)c2=O)cc1 | 0
